Bioassay records deposited in PubChem by National Center for Advancing Translational Sciences (NCATS).
HP1b chromo inh = inhibitors of HP1-beta chromodomain binding to methylated histone tails. Potency, µM (doses to about 114 µM), for the others: at the highest dose activity change, negative = inhibition, actives largely listed as inhibitors. P83916. AID 540317. hit rate 0.56% among 390,000. AlphaScreen HP1-beta / biotin-H3K9me3 peptide binding; note: potency is the fitted concentration of half-maximal effect; nearly all actives have a fitted effect of over 70% in size
Target sequence (P83916 whole entry, looked up): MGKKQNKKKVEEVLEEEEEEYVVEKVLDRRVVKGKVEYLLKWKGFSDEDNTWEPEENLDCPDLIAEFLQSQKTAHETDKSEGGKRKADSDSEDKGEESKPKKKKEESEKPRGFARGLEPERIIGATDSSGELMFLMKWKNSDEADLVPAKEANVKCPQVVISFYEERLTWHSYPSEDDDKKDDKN
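HP1-beta protein (50 nM final) preincubated 30 min at room temperature with biotinylated H3(1-18)K9me3 peptide (50 nM) in PBS pH 7.4, 0.01% Tween-20, then compound added for 30 min. AlphaScreen streptavidin donor/nickel chelate acceptor beads (10 ug/mL final), 30 min dark, luminescence read.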
BAZ2B block = blocks human BAZ2B. Q9UIF8. Potency, µM (doses to about 114 µM), without a hit: top-dose activity change, negative = inhibition, most hits filed as inhibitors. hit rate 4.4% among 360,000. AID 504333. AlphaScreen BAZ2B-H3K14Ac peptide displacement; note: potency is the fitted concentration of half-maximal effect; % is set by controls: 0 for no effect and ±100 for the full control effect; nearly all actives have a fitted effect of over 60% in size
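Complex of BAZ2B and biotin-H3K14Ac (50 nM apiece) forms over 30 min at RT, then faces library compounds up to 110 uM for another 30 min; AlphaScreen beads added, 20 min dark incubation, luminescence read.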
JMJD2A Tudor inh = blocks the human JMJD2A Tudor domain. hit rate 4.4% among 390,000. Potency, µM (titrated, usually from 114 µM), for the others: top-dose activity change, negative = inhibition, usual class: inhibitors. AID 504339. AlphaScreen JMJD2A-Tudor / H3K4me3 peptide binding. O75164; note: potency is the fitted concentration of half-maximal effect; % is set by controls: 0 for no effect and ±100 for the full control effect; nearly all actives have a fitted effect of over 50% in size
PLK1 PBD inh = inhibitors of human PLK1 polo-box domain binding | Potency, µM, for the others: max response, negative = inhibition, hits mostly inhibitors | hit rate 2.8% among 360,000 | P53350 | Plk1 PBD binding of FITC phosphopeptide, fluorescence polarization; note: potency is the fitted concentration of half-maximal effect; series mostly up to about 57 µM; % is set by controls: 0 for no effect and ±100 for the full control effect; nearly all actives have a fitted effect of over 65% in size
KAT2A inh = GCN5L2 (KAT2A) acetyltransferase inhibition. GCN5L2 HAT assay, ThioGlo1 CoA-SH fluorescence. Potency, µM (top dose mostly 58.9 µM), for inactives: top-dose activity change, negative = inhibition, most hits filed as inhibitors. hit rate 0.21% among 390,000. AID 504327; note: potency is the fitted concentration of half-maximal effect; % is set by controls: 0 for no effect and ±100 for the full control effect
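GCN5L2 (20 nM) in 50mM HEPES pH 7.5, 0.1mM EDTA, 0.01% Tween-20 preincubated 15 min with compounds at room temperature. Reaction started with H3(1-25) 75uM, acetyl-CoA 70uM, ThioGlo1 50uM; CoA-thiol fluorescence (Ex340/Em540) read at 0 and 20 min.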
PI5P4K alpha inh = blocks human PI5P4K alpha kinase activity | hit rate 1.2% among 330,000 | PI5P4Kalpha enzyme, ADP-Glo luminescence, 60 min; active compounds read low | AID 652105 | max response, % | P48426; active = max response of -50% or lower; inconclusive = between -30% and -50%; inactive = -30% or higher; note: value at the top dose of about 77 µM; % is set by controls: 0 for no effect and ±100 for the full control effect
Target sequence (P48426 whole entry, looked up): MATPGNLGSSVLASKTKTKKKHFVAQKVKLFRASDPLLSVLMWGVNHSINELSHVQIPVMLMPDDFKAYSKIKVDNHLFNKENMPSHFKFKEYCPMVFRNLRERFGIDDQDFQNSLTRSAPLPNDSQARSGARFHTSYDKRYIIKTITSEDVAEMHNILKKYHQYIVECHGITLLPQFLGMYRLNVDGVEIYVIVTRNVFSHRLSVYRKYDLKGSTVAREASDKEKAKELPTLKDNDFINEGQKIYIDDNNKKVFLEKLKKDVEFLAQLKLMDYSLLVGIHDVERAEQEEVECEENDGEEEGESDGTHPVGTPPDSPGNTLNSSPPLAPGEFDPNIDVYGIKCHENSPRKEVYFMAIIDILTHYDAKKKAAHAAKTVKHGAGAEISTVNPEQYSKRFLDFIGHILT
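PI5P4Kalpha ADP-Glo assay; 5 microM ATP final; 60 min RT reaction; HEPES pH 7.4/EGTA/CHAPS, 5% DMSO; controls lacking substrate or enzyme; luminescent end-point.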
The depositor's hits bear a star; ? = inconclusive; / = no result shown; [ ] = dose if it differs, or a comment. In the library only some 7% were active in any assay of this set; here they are far more common. Unless noted, calls come from the whole dose curve; as a rule, active = well fitted curve in the direction sought with a large enough effect; inconclusive = small, poorly fitted or top-dose-only effect, or another doubt; inactive = no such curve, though single readings can be large; an effect the other way counts as inactive or inconclusive.

SMILES	HP1b chromo inh	BAZ2B block	JMJD2A Tudor inh	PLK1 PBD inh	KAT2A inh	PI5P4K alpha inh
COc1ccc(NC(=O)c2ccc3c(c2)nnn3C2CCCC2)cc1Cl	41%	-16%	-13%	/	14%	/
CCOC(=O)C1=C(O)/C(=C/c2ccc(-c3ccccc3C(=O)O)o2)SC1=Nc1ccc(OC)cc1	9%	5%	-23%	-8%	-6%	-55*
O=C(N[C@@H](Cc1ccccc1)C(=O)CCl)OCc1ccccc1	55%	4%	-9%	30µM*	-3%	1
CC(=O)c1ccc(N2CCN(C(=O)c3cc4c(C)nc5ccccc5c4o3)CC2)cc1	25%	?	-32%	-6%	-5%	1
O=C1/C(=C/c2cccnc2)SC(=S)N1c1ccccc1	28%	8%	-4%	-3%	-4%	-1
O=C(NCc1ccc(Cl)cc1)C1CCN(S(=O)(=O)c2ccccc2)CC1	-18%	-7%	-2%	27µM*	-7%	-7
O=C(NN=C1CCCCCCCCCCC1)c1ccncc1	38%	?	28µM*	-5%	-6%	1
Cn1ccnc1Sc1cc(NCCCO)c([N+](=O)[O-])c2nonc12	3%	-8%	-16%	3µM*	-2%	-2
COc1ccc(C(CC(=O)Nc2ccc(OC)c(OC)c2)N2Cc3ccccc3C2=O)cc1 (stereo not drawn)	12%	79µM*	-27%	/	-8%	/
CCOC(=O)c1c(C)[nH]c(C(=O)/C(C#N)=C/c2ccc(OC(F)F)c(OC)c2)c1C	0%	-33%	-28%	4.7µM*	-5%	-19
O=C(CNS(=O)(=O)c1ccc(Br)cc1)NCc1cccnc1	36%	-2%	-7%	-2%	-7%	-3
O=C(OCC12CC3CC(CC(C3)C1)C2)c1ccc(NCc2cc(O)ccc2O)cc1	16µM*	/	50µM*	-8%	/	?
O=C(O)CN1C(=O)/C(=C\c2cccc(OCc3ccc(Cl)cc3Cl)c2)SC1=S	?	79µM*	50µM*	21µM*	?	-1
O=C1CC(c2ccc3c(c2)OCCO3)Oc2ccccc21 (stereo not drawn)	30%	-10%	-24%	8.4µM*	-3%	0
CC1CCN(C(=O)CN(c2ccc3c(c2)OCCO3)S(=O)(=O)c2ccccc2)CC1	15%	-10%	-13%	-5%	0%	8
CCC1=NC(c2ccc(OC)c(OC)c2)N(O)C1(C)C (stereo not drawn)	19%	-3%	?	30µM*	4%	-1
CCC(C)NC(=O)CN1C(=O)c2cccnc2Sc2ccccc21 (stereo not drawn)	67%	-33%	1%	/	5%	/
O=[N+]([O-])c1ccc(C=Nc2cccc3ccccc23)s1	13µM*	16µM*	40µM*	-6%	0%	6
O=C1Nc2ccccc2C1Cc1ccc(Br)cc1 (stereo not drawn)	24%	0%	-12%	/	-1%	/
O=C1C=CC(=O)N1c1ccc(I)cc1Cl	/	1%	/	/	-18%	/
O=C(CCCN1C(=O)/C(=C/c2cccs2)SC1=S)Nc1ccc(O)c(C(=O)O)c1	/	?	/	/	-7%	/
O=C(NCc1ccc(Cl)cc1)C1CCN(S(=O)(=O)c2cc([N+](=O)[O-])ccc2Cl)CC1	18%	9%	3%	2%	-2%	1
CCC(=O)N1CCC(NC(=O)Nc2ccc(OC(F)(F)F)cc2)CC1	36%	1%	5%	8%	1%	-1
O=C(COC(=O)CC1CC2CCC1C2)Nc1ccc(F)cc1 (stereo not drawn)	39%	6%	-13%	-2%	-17%	1
[O-]/C(=C(\C(=S)NCc1ccccc1)[n+]1ccccc1)c1ccc(Cl)cc1	?	-36%	?	?	-10%	-24
SMILES	HP1b chromo inh	BAZ2B block	JMJD2A Tudor inh	PLK1 PBD inh	KAT2A inh	PI5P4K alpha inh
Oc1nc(-c2ccc(Cl)cc2)n2ccncc12	37%	79µM*	?	-15%	-9%	3
Cc1ccc(CN2CCCn3nc(C(=O)NC(C)C)cc3C2=O)cc1	3%	-34%	-8%	/	4%	/
N#CC(c1ccccn1)c1ncc(C(F)(F)F)cc1Cl (stereo not drawn)	32%	-23%	-11%	-10%	10%	2
CCCN(CC1CCCO1)C(=O)CCc1nnc(CCc2ccc(OC)cc2)o1 (stereo not drawn)	15%	-5%	?	13µM*	-5%	-20
Cc1ccc(S(=O)(=O)NCC(c2ccc3c(c2)OCO3)N2CCOCC2)cc1 (stereo not drawn)	27%	11%	-6%	-1%	1%	-5
CCOCCc1nnc(NC(=O)C2CCN(C(=O)c3ccco3)CC2)s1	-24%	2%	-1%	-16%	-6%	1
O=C(O)C(c1ccccc1)C(c1ccccc1)c1ccccc1 (stereo not drawn)	51%	50µM*	-5%	-2%	-3%	-2
CC(C)COc1ccc(-c2nn(-c3ccccc3)cc2/C=C2/SC(=S)N(CC(=O)O)C2=O)cc1	40µM*	45µM*	45µM*	21µM*	?	6
CCCn1c(CCC(=O)O)nc2cc(S(=O)(=O)N(CC)CC)ccc21	40%	-23%	-2%	0%	24%	0
COC(=O)c1ccc(NC(=S)NNC(=O)CC(C)C)cc1	-12%	-1%	-23%	27µM*	45%	-12
O=C(N/N=C/c1ccc(O)c(Br)c1)c1cc2c(ccc3ccccc32)o1	37%	-6%	-11%	-6%	-3%	?
CC[C@H]1c2[nH]c3ccccc3c2C[C@H]2C(=O)N(c3ccc(F)cc3)C(=O)N21	13%	-8%	-22%	-14%	-13%	-1
CC(=O)Nc1ccc(Sc2ccccc2C(=O)Nc2ccc(F)cc2)cn1	?	-17%	?	19µM*	-3%	-14
CCOc1ccc(-c2nnc(NC(=O)Cc3ccc(OC)cc3)o2)cc1	12%	-9%	-11%	-5%	-1%	3
COc1ccc(COC(=O)C2=C(C)NC(=O)NC2c2ccc(OC)cc2)cc1 (stereo not drawn)	35%	10%	-6%	7%	-2%	4
COc1cc(C(=O)NC(=S)Nc2ccccc2[N+](=O)[O-])cc(OC)c1OC	?	?	28µM*	21µM*	-4%	-5
C/C(CC1(O)C(=O)Nc2ccccc21)=N\O (stereo not drawn)	19%	-13%	-11%	-2%	0%	-3
COc1ccc2nc(N3CCCCC3)c(/C=C3\SC(=S)NC3=O)cc2c1	?	25µM*	28µM*	?	-21%	?
COc1cccc(CNCc2ccc(OC)c3ccccc23)c1OC	40µM*	20µM*	3.2µM*	-1%	-2%	2
CCOc1ccc(C(=O)CCNC(Cc2cnc[nH]2)C(=O)O)cc1 (stereo not drawn)	19%	18µM*	?	-12%	6%	/
CCCn1c(=O)c2ccccc2n2c(SCCOc3ccc(OC)cc3)nnc12	3%	2%	-7%	-12%	-8%	/
COc1cc2c(cc1OCc1ccccc1)/C(=C/C(=O)OCc1ccccc1)OC2	/	/	/	-6%	/	10
